Screening data from PubChem.
Most compounds without a hit are left out; they make up all but 2.4% or so of the library.
Nrf2 block: inhibitors of Nrf2 signaling | A549 ARE-Fluc reporter, luciferase luminescence, 18-24 h | Potency, µM (titrated, usually from 46 µM), most hits filed as inhibitors | actives 2.1% (n = 360,000) | AID 504444; also: nearly all actives have a fitted effect of over 60% in size
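Reporter: ARE-Fluc in A549. Exposure: 18-24 h, 37 °C, 5% CO2, 5% FBS OPTI-MEM. Readouts: fluorescent cytotoxicity (CellTiter-Fluor), then luminescent Nrf2 signal after BugLite.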
Epigenetic reg: epigenetic control regulation, reporter derepression; AID 1865; murine LDR cells, GFP reporter derepression, 30 h; Potency, µM (doses to about 53.9 µM), most hits filed as activators; actives 0.2% (n = 280,000); also: nearly all actives have a fitted effect of over 60% in size
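Derepression of a silenced CMV-GFP reporter in murine LDR cells is scored by enumerating GFP-positive cells with a laser-scanning microplate cytometer after 30 hours of treatment at 37 C.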
A549 viability: counter-screen for Nrf2 inhibitors: cytotoxicity in A549 cells; A549 ARE-Fluc cells, CellTiter-Fluor viability, 18-24 h; actives 0.16% (n = 390,000); Potency, µM (doses to about 46 µM), most hits filed as inhibitors; AID 504648
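A549 ARE-Fluc cells in 5% FBS OPTI-MEM, 5000 cells/well, rested 2 h then exposed to compounds in concentration-response for 18-24 h at 37 °C. Viability by CellTiter-Fluor fluorescence (Ex 405/Em 525) after 30 min; luciferase luminescence (BugLite, 15 min, RT) read afterwards.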
Nrf2 ARE act: activates Nrf2 signaling. AREc32 ARE-luciferase reporter (MCF7-derived line), luminescence, 24 h. AID 624171. actives 0.31% (n = 410,000). Potency, µM (doses to about 46.1 µM), most hits filed as activators; also: nearly all actives have a fitted effect of over 65% in size
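Cells of the AREc32 ARE-luciferase line are plated in OPTI-MEM containing 5% FBS and left overnight at 37 deg C. Compounds are pinned in, incubation continues 24 hr, and firefly luciferase signal is then measured.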
PINK1 expr mod: PINK1 expression modulation; PINK1 immunofluorescence, high-content cytometry, 24 h; AID 624263; Potency, µM (series often up to 76.6 µM), most hits filed as activators; actives 0.2% (n = 410,000); active = well fitted activation curve with a large enough effect; inconclusive = small, poorly fitted or top-dose-only effect; cell line not stated here; also: nearly all actives have a fitted effect of over 65% in size
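Cells are seeded, rested 12 hours, then given compound at five concentrations or DMSO for 24 hours. After fixation, blocking and antibody staining, PINK1 amount and mitochondrial localization are scored; CCCP serves as control.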
Numbers stand for hits; – = inactive; ? = inconclusive; · = no result shown; [ ] = another dose, or the depositor's remark. Unless noted, calls follow the shape of the dose curve; as a rule, active = well fitted curve in the direction sought with a large enough effect; inconclusive = small, poorly fitted or top-dose-only effect, or another doubt; inactive = no such curve, though single readings can be large; an effect the other way counts as inactive or inconclusive.

SMILES	Nrf2 block	Epigenetic reg	A549 viability	Nrf2 ARE act	PINK1 expr mod
CCOc1cc(N2CCOCC2)c(OCC)cc1NC(=O)COc1ncnc2ccccc12	–	–	–	–	–
c1csc(CNc2nc(CN3CCCC(c4nc5ccccc5o4)C3)nc3ccccc23)c1 (stereo unspecified)	·	·	·	·	–
Cc1cc(NC(=O)CC2CCCC2)n(-c2nc3ccccc3[nH]2)n1	26µM	–	?	–	–
O=C(c1ccco1)N1CCCC(N2CCN(c3cccc(C(F)(F)F)c3)CC2)C1 (stereo unspecified)	?	·	–	–	–
OCCN1CCN(c2cc(-c3ccc(CO)cc3)nc3ccnn23)CC1	·	·	·	–	–
O=S(=O)(NC1CCCC1)c1ccc(S(=O)(=O)N(Cc2cccs2)CC2CCCO2)cc1 (stereo unspecified)	18µM	–	–	–	–
CCCn1c2ccccc2c2cnn(CC(=O)NCCCN(Cc3ccccc3)C(C)C)c(=O)c21	–	–	–	–	–
CCOC(=O)c1cnc(-c2ccccc2)nc1-c1ccccc1	?	–	–	7.9µM	–
O=C(/C=C\c1ccco1)Nc1nc(-c2ccc3ccccc3c2)cs1	15µM	–	–	–	–
Cc1ccc(NC(=S)Nc2ccc(OC(F)F)c(Cl)c2)cc1F	?	–	–	–	15.8µM
Cc1csc2ncnc(N3CCN(C(=O)Nc4ccc(OC(F)(F)F)cc4)CC3)c12	23µM	–	?	–	–
COc1cc(OC)cc(OC2(C)CCN(Cc3ccc(OC(C)C)cc3)C2)c1 (stereo unspecified)	·	·	·	–	44.7µM
CSc1nnc(CNS(=O)(=O)c2ccc(F)cc2F)n1-c1ccccc1C	·	·	·	·	–
Cc1ccc(S(=O)(=O)N2CCCCC2)cc1NC(=O)CSc1nncn1-c1ccccc1	18µM	–	–	–	–
CCN(C(=O)Cn1nc(Cc2cccnc2)c2ccccc2c1=O)c1cc(C)ccc1C	18µM	–	–	–	–
CN1CCN(c2ncc3ncc(=O)n(-c4ccccc4)c3n2)CC1	·	·	·	·	–
c1ccc(-c2nc(NCc3ccco3)c3ccccc3n2)nc1	21µM	–	–	–	–
Cn1c2cc(C=O)sc2c2cnn(Cc3ccccc3F)c(=O)c21	–	·	–	·	·
Cc1ccc(S(=O)(=O)N2CCN(c3nc(-c4cccs4)nc4ncccc34)CC2)cc1	12µM	·	–	·	–
COc1ccc(C2(C(=O)NCC3Cc4cccc(-c5nc(C)cnc5C)c4O3)CCCC2)cc1 (stereo unspecified)	·	·	·	·	–
Cn1c(N/N=C/c2c[nH]c3ccccc23)nc2ccccc21	–	–	–	–	–
CCN(CC)S(=O)(=O)c1cccc(NC(=O)C2CC(=O)N(c3ccc4c(c3)OCCO4)C2)c1 (stereo unspecified)	23.1µM	·	–	–	–
O=[N+]([O-])c1ccc(/C=N/Nc2nc(N3CCCC3)nc(N3CCCC3)n2)o1	23µM	–	?	–	–
CC(=O)Nc1cc(C(=O)N2CCSCC2)cc2ncn(CCc3ccccn3)c12	·	·	·	·	–
COc1ccc(C2SCC(=O)N2CCc2ccc(OC)c(OC)c2)cc1 (stereo unspecified)	23µM	–	–	–	–
SMILES	Nrf2 block	Epigenetic reg	A549 viability	Nrf2 ARE act	PINK1 expr mod
O=C1Nc2ccc(Br)cc2C12NNc1ccccc1O2 (stereo unspecified)	–	18µM	?	–	–
Fc1ccc(Nc2nc(N/N=C/c3ccco3)nc(N3CCCCC3)n2)cc1	18µM	–	–	–	–
CN(Cc1cccc(F)c1)C(=O)c1cccc(S(=O)(=O)N2CCN(Cc3ccccc3)CC2)c1	?	·	–	–	–
Cc1ccc(-c2nc(=Nc3c(C)cc(C)cc3C)sn2-c2ccccc2)cc1	23µM	·	–	·	?
CCOC(=O)Cn1c(C2CC(=O)N(c3ccc(C)cc3)C2)nc2ccccc21 (stereo unspecified)	20.6µM	–	–	–	–
CCN1C(=O)C(CC(=O)Nc2ccc(OC)cc2)N(CCc2ccccc2F)C1=S (stereo unspecified)	–	–	–	–	?
CN(C)c1ccc(-c2noc(C3CCN(S(=O)(=O)c4cccc(Cl)c4)CC3)n2)cc1	·	–	–	–	–
COc1ccccc1C(c1nnnn1Cc1ccco1)N1CCN(c2cccc(C)c2C)CC1 (stereo unspecified)	12µM	–	–	–	–
Cc1ccccc1C1(CC(=O)N2CCCCC2C)CC(=O)N(Cc2cccnc2)C1=O (stereo unspecified)	·	·	·	·	–
Cc1ccc(OCC(=O)Nc2c(C(=O)c3ccc(Cl)cc3)oc3ccccc23)cc1C	–	–	–	–	–
COc1ccc(OCc2nnc(SCC(=O)N3CCCc4ccccc43)n2-c2ccc(C)cc2)cc1	23µM	–	?	–	–
COc1ccc(-c2c(C3C4C=CCC(C)C4C(=O)N3Cc3ccccc3)ccc3ccccc23)cc1OC (stereo unspecified)	20.6µM	·	–	·	·
Cc1ccccc1-c1noc(CSc2nc(-c3ccc(F)cc3)cc(=O)[nH]2)n1	·	–	–	–	–
O=C(N/N=C\c1ccc2c(c1)OCO2)c1ccco1	?	–	–	–	–
CC1(C)N=C(SCC(=O)Nc2ccc(Cl)cc2)C(c2ccc(Cl)cc2)=N1	26µM	–	?	–	–
Brc1ccc(-c2c[n+]3c(n2-c2ccccc2)SCC3)cc1	?	–	–	–	–
COC(=O)c1sccc1S(=O)(=O)N1CCC(n2c(CC3CCCC3)nc3cccnc32)CC1	·	·	·	·	–
O=C(NCCn1cc(SCc2ccc(F)cc2)c2ccccc21)c1cccs1	?	–	–	–	?
CN(CC(=O)Nc1ccccc1Cl)C(=O)c1cccc(S(=O)(=O)N2CCN(c3ccc(F)cc3)CC2)c1	5.17µM	·	–	–	–
CCOC(=O)c1c(NC(=O)CN2C(=O)NC3(CCCCC3C)C2=O)sc(C)c1CC (stereo unspecified)	?	·	–	–	–
CCOc1ccc(S(=O)(=O)N2CCN(C(=S)NCc3ccccc3)CC2)cc1	26µM	–	–	–	–
c1ccc(Cn2c(-c3ccccc3)c[n+]3c2SCCC3)cc1	8.2µM	–	–	–	–
O=[N+]([O-])c1cc([N+](=O)[O-])c2c(=Nc3ccccc3)n(-c3ccccc3)n(O)c2c1	–	–	–	14µM	–
COc1ccc(S(=O)(=O)N2CCCCC2)cc1NCC(=O)Nc1ccc(C)cc1	16µM	–	–	–	–
COc1ccc(CCNC(=O)c2ccc(-c3cccc([N+](=O)[O-])c3)o2)cc1OC	?	–	–	–	–
CC1CCc2nc(NC(=O)c3ccc(S(=O)(=O)N4CCCc5ccccc54)cc3)sc2C1 (stereo unspecified)	5.17µM	–	–	–	–
O=[N+]([O-])c1cccnc1N1CCC(c2cc(-c3ccc(Cl)cc3Cl)n[nH]2)CC1	18µM	–	?	–	–
